Many of the other results were omitted from the sample, so hits are more common in it than they were.
Lassa entry inh – qHTS for Inhibitors of binding or entry into cells for Lassa Virus. actives 1.2% (n = 300,000). Lassa virus pseudotype entry inhibition, cell reporter. Potency, µM (doses to about 37.9 µM), without a hit: at the highest dose activity change, negative = inhibition, hits mostly inhibitors; calls by dose curve; tested in HEK293 cells; also: potency is read from the fitted curve at half-maximal effect; % is scaled to controls: 0 for no effect and ±100 for the full control effect; nearly all actives have a fitted effect of over 50% in size
Marburg entry inh – qHTS for inhibitors of binding or entry into cells for Marburg Virus; Marburg virus pseudotyped entry inhibition, cell reporter; Potency, µM (titrated, usually from 37.8 µM), without a hit: top-dose activity change, negative = inhibition, usual class: inhibitors; actives 1.8% (n = 300,000); calls by dose curve; tested in HEK293 cells; also: potency is read from the fitted curve at half-maximal effect; % is scaled to controls: 0 for no effect and ±100 for the full control effect
Shiga inhibitor – A qHTS for Small Molecule Inhibitors of Shiga Toxin; Vero cells, Shiga toxin protein synthesis inhibition reporter; inhibition, % at 38.7 µM; actives 9.2% (n = 290,000); in the data active = inhibition mostly above about 28%, no sharp cut-off; inactive = mostly below about 43%; also: 0% is about no effect
CHX counter – Cycloheximide Counterscreen for Small Molecule Inhibitors of Shiga Toxin; AID 2314, 2010; actives 12% (n = 300,000); cell reporter, cycloheximide protein synthesis inhibition counterscreen; max response, %; in the data active = max response mostly above about 13%, no sharp cut-off; inactive = mostly below about 14%; also: read at 38.3 µM for the half of the compounds with a filed dose; 0% is about no effect
VACV Venus inh – qHTS for Stage-Specific Inhibitors of Vaccinia Orthopoxvirus: Venus Reporter Primary qHTS; Vaccinia virus Venus reporter expression, fluorescence; Potency, µM (highest dose often 36.5 µM), without a hit: at the top dose activity change, negative = inhibition, usual class: inhibitors; actives 0.46% (n = 330,000); AID 720580, 2013; calls by dose curve; tested in A549 cells; also: potency is read from the fitted curve at half-maximal effect; % is scaled to controls: 0 for no effect and ±100 for the full control effect; nearly all actives have a fitted effect of over 30% in size
VACV mCherry inh – qHTS for Stage-Specific Inhibitors of Vaccinia Orthopoxvirus: mCherry Reporter Primary qHTS. Potency, µM (titrated, usually from 36.5 µM), without a hit: at the highest dose activity change, negative = inhibition, usual class: inhibitors. Vaccinia virus mCherry reporter infection, fluorescence. AID 720579, 2013. actives 0.63% (n = 310,000); calls by dose curve; tested in A549 cells; also: potency is read from the fitted curve at half-maximal effect; % is scaled to controls: 0 for no effect and ±100 for the full control effect; nearly all actives have a fitted effect of over 35% in size
* hit, by the source's call; i = inactive; ? = inconclusive; · = no result given; [ ] = another dose, or the depositor's remark.

SMILES	Lassa entry inh	Marburg entry inh	Shiga inhibitor	CHX counter	VACV Venus inh	VACV mCherry inh
Cc1cc(NC(=O)c2cc(-c3cccs3)on2)no1	-15%	5%	114*	29*	·	·
Nc1cc(Nc2ccc(Br)cc2)nc(N)n1	13%[46.1 µM]	-29%[46.1 µM]	70*	40*	-22%	?
COc1cc2oc(=O)cc(-c3ccc(-c4ccc(F)c(Cl)c4)cc3)c2c(OC)c1OC	·	·	-2	6	-21%	-16%
COc1ccc(C(C)(C)C)cc1NC(=O)c1ccc2ncsc2c1	22%	-26%[46.1 µM]	72*	27*	-3%	6%
CCOC(=O)C(C)On1c(-c2cccc(Cl)c2)nc2ccc([N+](=O)[O-])cc21 (stereo unspecified)	?	-21%	102*	46*	-27%	-17%[1.46 µM]
CCC1CN(C(=O)N2CCC(C(=O)NCCc3ccc(OC)cc3OC)CC2)c2cc(C)ccc2O1 (stereo unspecified)	-18%[46.1 µM]	·	·	·	-20%	-15%
O=C(NC(=S)Nc1ccc2[nH]ncc2c1)c1ccccc1	-7%	-20%	88*	35*	-13%	-13%
COc1ccc(C)cc1NC(=O)CN1C(=O)CCc2cc(S(=O)(=O)N3CCOCC3)ccc21	?	·	·	·	2%	-5%
CN(C)c1ccc(/C=C2\CCCc3c2nc2ccccc2c3C(=O)O)cc1	?	9%[46.1 µM]	118*	45*	-4%	-2%
CCC(C(=O)NCc1ccccc1OC)n1nc(C)n2c(cc3sccc32)c1=O (stereo unspecified)	·	3%[46.1 µM]	·	·	-8%	-9%
CCOC(=O)CC1COCCN1C(=O)c1ccc2oc(Cc3ccccc3)nc2c1 (stereo unspecified)	-1%	23%	62*	48*	-14%	i
O=C(N/N=C/c1cc([N+](=O)[O-])ccc1O)C(O)(c1ccccc1)c1ccccc1	-16%[46.1 µM]	?	-5	-3	-13%	-13%
Clc1ccc(-c2ccc(SCc3ccccn3)nn2)cc1	14%	-2%	59*	41*	·	·
c1ccc(OCCSc2nc3ccccc3[nH]2)cc1	?	3%	21*	26*	-29%	·
COc1ccc(-c2cc3ccc(O)c(CN4CCC(C)CC4)c3oc2=O)cc1OC	3%[46.1 µM]	·	·	·	-13%	-1%
COc1cccc(-c2cn3c(n2)sc2cc(C(=O)NCCc4ccccc4)ccc23)c1	-13%[46.1 µM]	·	·	·	-15%	-12%
O=S(=O)(Nc1nnc(C2CC2)s1)c1ccccc1	·	·	-8	-3	·	·
CCOC(=O)c1cnc2ccc(Br)cc2c1NCCN1CCOCC1	1%[46.1 µM]	-13%[46.1 µM]	·	·	0%	-6%
O=C1O/C(=C\c2ccccc2)c2ccccc21	10%	-2%	45*	31*	·	·
CCc1ccc(C(=O)NCC2COc3ccccc3O2)o1 (stereo unspecified)	0%	?	57*	23*	·	·
Cc1cccc(/C=N/Nc2ccc3ccccc3n2)c1	·	·	-3	1	-11%	?
O=c1[nH]c(=O)n([C@H]2C[C@H](O)[C@@H](CO)O2)cc1F	0.29µM*	?	18	-2	?	?
COc1cc(C(=O)Nc2cc(-c3nc4cc(C)ccc4o3)ccc2C)cc(OC)c1OC	-5%	-9%	15	9	3%	·
COc1ccc2[nH]c3c(N4CCc5ccccc5C4)ncnc3c2c1	?	0.71µM*	13	28*	14µM*	?
CSc1ccccc1OCc1cc(C(=O)N(C)C2CCCc3ccccc32)no1 (stereo unspecified)	·	·	50*	35	·	·
SMILES	Lassa entry inh	Marburg entry inh	Shiga inhibitor	CHX counter	VACV Venus inh	VACV mCherry inh
CC1CCCCN1CCNC(=O)c1ccc(Cn2c(SCc3ccccc3)nc3cccnc32)cc1 (stereo unspecified)	·	?	·	·	-9%	-11%
Cc1ccc(-c2nnc(SCC(=O)Nc3ccccc3F)o2)cc1	·	·	-3	16*	-11%	-17%
Cc1ccc(NC(=O)CN2CCCN(Cc3cc(C)ccc3C)S2(=O)=O)c(Cl)c1	23%[46.1 µM]	·	·	·	-11%	-14%
CN(c1ccc(C(=O)Nc2ccc3c(c2)OCO3)cc1)S(C)(=O)=O	·	·	62*	33*	·	·
Oc1c(C=Nc2ccc(Cl)cn2)sc2ccccc12	?	?	14*	29*	-9%	-29%
O=C(COC(=O)c1ccc2[nH]c3c(c2c1)CCCC3)Nc1ccccc1Cl	-16%	-11%[46.1 µM]	3	-1	-3%	5%

Screens deposited in PubChem BioAssay by National Center for Advancing Translational Sciences (NCATS).
